Data as given in publication PMC12136788.
The full ranking holds about 24,000 sequences; the median of “enrichment r” is about 0.99, and the highest 2% start at about 3.7. For the sample, the highest values were picked, then their nearest neighbours and some sequences at random.

T1: UNK ZnF1-3 (human, UniProt Q9C0B0 31-174)
T1 sequence: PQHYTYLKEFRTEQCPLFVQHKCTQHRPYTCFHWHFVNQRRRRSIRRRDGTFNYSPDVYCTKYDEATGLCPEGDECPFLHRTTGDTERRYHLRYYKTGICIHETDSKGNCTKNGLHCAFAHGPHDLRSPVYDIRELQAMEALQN

B1: chr8:117878989:117878990:-_ENSG00000164754_ENST00000297338|hu_hu|hu_hu_hu_mus_True|68_98 (ssRNA)
RNA: GGGAGUUCUACAGUCCGACGAUCCCAGAGGCCCUCGUUUACUGAGAACAAAAUGUGCGUAGAACAUUGUUCUGGCUUGCUAUGAAAUAAGAAGAAACCUGGAUCUCGGCGGGGAGCCGGGAGGGGUGGGUGGCCCGGGGAGGGCAACAGAGGAUUGAGCAUCA
B2: chr10:79719409:79719410:+_ENSMUSG00000020153_ENSMUST00000020361|mus_mus|FALSE|FALSE (ssRNA)
RNA: GGGAGUUCUACAGUCCGACGAUCCCAGAUCUUCAGCUUCUGUUCACGCUUGAUCUUCCGUUGCAGCUGCAAGAUGCCAUAAAGGAGUGCUUCGGCCGUGGGCGGGCAGCCUGGCACAUAGAUGUCCACUGGCACAAUGCGGUCCAACAGAGGAUUGAGCAUCA
B3: chr7:149068622:149068623:-_ENSMUSG00000025139_ENSMUST00000001950|mus_hu|mus_mus_mus_hu_False|38_48 (ssRNA)
RNA: GGGAGUUCUACAGUCCGACGAUCGUGAGGCCUCUGAGUGUGGCUUGUGGUCUGUCCUGGGUUAGAGUUGUUAAUAUCACGGAACAUACCACUUAAGGAGGUUCUGCCCCGCCUGACACCUUCAUUCCCAAUGGAGAAGAAAUCCAACAGAGGAUUGAGCAUCA
B4: chr7:54823571:54823572:-_ENSG00000132432_ENST00000352861|hu_mus|hu_hu_hu_mus_False|48_88 (ssRNA)
RNA: GGGAGUUCUACAGUCCGACGAUCUCCCAUGAUAGCAAAUCCUAUAGCUGUUGCCAUGGCAAUCUUCUGGAAUUCUUUUCUGUCGGGUUUAGUGCAUCUUUUAACCAGCCGAAUUGAGUCCUUUACAAACUGCCGGCUGGGCUCCAACAGAGGAUUGAGCAUCA
B5: 55316162_55316282_4585_3pUTR_ENSMUSG00000018583_ENSMUST00000018727|mouse|control|control (ssRNA)
RNA: GGGAGUUCUACAGUCCGACGAUCUGACAACAGGGACUCCUGCCUAAGAGUAUCUUGCUGCUCUUCCAGGACAUAAGUUCGAUUCCCAGCACCUGUGUAGGAGGGCUCACUCACCUGUAACUCCAGCUCCAAGGGGCCACAGGCCAACAGAGGAUUGAGCAUCA
B6: chr17:56739783:56739784:+_ENSMUSG00000071054_ENSMUST00000095224|mus_mus|FALSE|FALSE (ssRNA)
RNA: GGGAGUUCUACAGUCCGACGAUCAUAUCUGCUAAACAGGUUCUUCAGAUCCGUGGCUCUGGUUGUAGACGAAAGGCCACUAACCCAGAAAUUCCUACCACAGCUGCUGCGACCCUUCUCUUCUCGGGAAAGCCUUUUUGUAUCCAACAGAGGAUUGAGCAUCA
B7: chr1:163112212:163112213:-_ENSG00000143248_ENST00000313961|hu_hu|FALSE|FALSE (ssRNA)
RNA: GGGAGUUCUACAGUCCGACGAUCUUUAUUUAUCCAGAAGCAUGAGUCACAUAGUACAUAAAGUAUUGAAUACAAAAUUCUAAAGAUAAACACAAUUUUUCUUGAAUUUAAAAUAUAUGGGAUAAAUGCUUACAAAUGGAUUUACAACAGAGGAUUGAGCAUCA
B8: chr1:163112212:163112213:-_ENSG00000143248_ENST00000313961|hu_hu|hu_hu_hu_mus_False|78_88 (ssRNA)
RNA: GGGAGUUCUACAGUCCGACGAUCUUUUAUUAUCAGUAAGAGUGAGUCACAUAGUACAUAAAGUAUUGGAUACAAUAAUCAGGAAACAAACACUAUUGGUCCAGAAUUUAAAACUUUAUGAGCGAAGUGCUGGCACAGGACUUACAACAGAGGAUUGAGCAUCA
B9: chr2:61705769:61705770:-_ENSG00000082898_ENST00000401558|hu_hu|motif|central (ssRNA)
RNA: GGGAGUUCUACAGUCCGACGAUCAAAUGGGCAUGAAGUAAAAUUUUUAAAAAUGCCUUAAUUUUCAACUUCAUGCAAACGGAAUAAAGAUGACCAAAACAAAAGCUUAAACAAUGGAAGGAUAUUUCACAGAAAAUUUCUUAUCAACAGAGGAUUGAGCAUCA
B10: chr5:145543945:145543946:-_ENSG00000133706_ENST00000545646|hu_mus|FALSE|FALSE (ssRNA)
RNA: GGGAGUUCUACAGUCCGACGAUCCUGAACGGCCAGUGGUGGGAAAUAAUCAAGCCAGUGCUCUGCUUCAGAAAACUUCACUAUGUCGUCAUCAGAGAGCCCAAGGGAUUUCAUAAUGUCCCACUGGUACUUAGAAGAUCCUGCCAACAGAGGAUUGAGCAUCA
B11: chr7:141445308:141445309:+_ENSG00000106028_ENST00000265304|hu_hu|hu_hu_hu_mus_False|28_98 (ssRNA)
RNA: GGGAGUUCUACAGUCCGACGAUCUAUGAUUGUUGUUGCUUGUCGCCUCACAUUGUUUUUAUCCAUGUACUCGCCAUAGUCCACUUUCCCUUCCACAAAUAUACGAGACCCCUUUUUCACAUACUGAUAUGCCACAUCUCUGAGCAACAGAGGAUUGAGCAUCA
B12: 39165641_39167405_4275_CDS_ENSMUSG00000037475_ENSMUST00000047037|mouse|control|control (ssRNA)
RNA: GGGAGUUCUACAGUCCGACGAUCUGAAGAGUCCUUGAGAUCGAUGAGACUGUCCUUUACUGUGGAGGAAUGUGAUGGAGAAGGAUGACUAUCAAUUUUGCGGCGUUUUUGUUCCCUGUCAGGCUCCGAGAUAUCUGAUCGGGGCAACAGAGGAUUGAGCAUCA
B13: chr11:46405157:46405158:+_ENSG00000110492_ENST00000395566|hu_hu|hu_hu_hu_mus_False|28_98 (ssRNA)
RNA: GGGAGUUCUACAGUCCGACGAUCCCCUCCCCACUUUGGCUGGGGAGUGUGGGCGUGAGAGGACAGGCGUGAUUGACAGAGCUGACAGGAAGACAAAAGGCACUGGUGGGUCACAUCUUGGGCCUGUGGGAGAGGAGGGCUCCGCAACAGAGGAUUGAGCAUCA
B14: 11472005_11472125_940_CDS_ENSG00000105520_ENST00000251473|human|control|control (ssRNA)
RNA: GGGAGUUCUACAGUCCGACGAUCCUUGCAGGGGAAGGCGCGGCGCGCGGCGGCCACGAGGCUGGGACUGCCAGCGCAGGCACCCUGGUCAGUGACAAAGCGGUCGGGACCUGGCCGAUCCGGAGAAGGUGGCAGGCAGCCCAGCAACAGAGGAUUGAGCAUCA
B15: chr11:87793471:87793472:-_ENSMUSG00000020483_ENSMUST00000020775|mus_mus|mus_mus_mus_hu_False|68_108 (ssRNA)
RNA: GGGAGUUCUACAGUCCGACGAUCUGGGGGCUGGGGAAAAAGAAUAAGCUGGAUCCCCCACCCCCCCACAGUGUCAACCCUACACGAGAGUUUUGAAGGCGACUCAUGAAAAUCAGCAGCUCAAACGGCAAUGACCACCCCACCCAACAGAGGAUUGAGCAUCA

Target: T1, UNK ZnF1-3
Assay: nsRBNS (natural sequence RNA bind-n-seq); RBNS binding buffer (assumed for nsRBNS): 25 mM Tris pH 7.5, 150 mM KCl, 3 mM MgCl2, 0.01% Triton X-100, 500 ug/ml BSA, 20 U/ml SUPERase-In, 4 C; UNK is unkempt and MSI1 is Musashi-1; names of the RNAs are library labels; protein concentration not given here; high values mean tight binding

Row | Binder | binding signal
1 | B1 | 2.44 enrichment R
2 | B2 | 0.695 enrichment R
3 | B3 | 0.716 enrichment R
4 | B4 | 0.587 enrichment R
5 | B5 | 0.768 enrichment R
6 | B6 | 0.796 enrichment R
7 | B7 | 7.3 enrichment R
8 | B8 | 1.53 enrichment R
9 | B9 | 2.43 enrichment R
10 | B10 | 0.979 enrichment R
11 | B11 | 0.605 enrichment R
12 | B12 | 1.19 enrichment R
13 | B13 | 2.01 enrichment R
14 | B14 | 0.958 enrichment R
15 | B15 | 1.65 enrichment R
